This passage reports growth results from PubChem BioAssay (NCI).

The panel holds about 83,000 compounds, 20% with a hit somewhere; the sample as a whole holds those more often.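 Single-concentration screen, 48 h exposure, 96-well plates. Endpoint: percent growth. Below 10 = active.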 Values without a mark were called inactive. Active and inactive are the calls of the source.

The test system of the test is DU-145 prostate. Put plainly: NCI-60 one-dose screen, 48 h (100 = growth as untreated, 0 = no growth, -100 = all killed). The note with it: 10 µM.
Turning to `COc1cc2nc(Nc3cccc(NC(C)=O)c3)nc(N)c2cc1OC`, the growth is 90.2%.

Regarding `COc1ccc(-c2nc3sc(C4CC4)nn3c2/C=C2/C(=O)Nc3ccc(OC)cc32)cc1`, the growth is 62.3%. Under `Cc1cc(N(CCCNc2ccnc3cc(Cl)ccc23)Cc2cccs2)nc(Cl)n1` stands 50.2%; under `O=C1OCC2=C1C(c1cccc(Br)c1)c1cc3c(cc1N2CCO)CCC3` (stereo not given), -28.9% (active). For the compound `COc1ccc(/C=C2/CN(C(=O)c3ccc(C)cc3)C/C(=C\c3ccc(OC)cc3)C2=O)cc1`, the growth is 93.5%. `Cc1ccc(C(=O)Nc2cccc(F)c2)cc1NC(=O)C1(c2ncnc3[nH]ccc23)CC1`: the growth was 106%. Next, `Clc1ccccc1N=Cc1ccc2c(c1)OCO2`: 112%; `CC12O[C@H](C[C@@H](OC(=O)c3ccccc3)[C@H]1O)n1c3ccccc3c3c4c(c5c6ccccc6n2c5c31)C(=O)NC4=O`: 58.2%; `CCN(CC)CCNc1ccc(CO)c2oc3cc(Cl)ccc3c(=O)c12`: 108%. Regarding `N#Cc1ncc(-c2cc(F)c(F)c(F)c2)c(NC2CCCCCC2)n1`, the growth is 108%. For the compound `CC/C(C)=C(\C)C(=O)O`, the growth was 104%. Consider `CC(=O)N1N=C(c2ccc(Cl)cc2)CC1c1sc(Cl)nc1Cl` (stereo not given), for which the growth was 74.7%.

For the compound `Nc1ncn(C2OC(CO)C(O)C2O)c(=O)n1` (stereo not given), the growth is -9.86% (active). Turning to `Nc1c(C(=O)Nc2cccc(Br)c2)sc2nc3c(cc12)C(O)CCC3` (stereo not given), the growth was -0.178% (active). Next, `Oc1[nH]c2ccc(Cl)cc2c1/C=c1/ccc2c(c1)N=C(c1cccs1)N=2`: 58.7%.
